Rows were chosen to be rich in hits. Some 4% of all compounds tested hit in one or more screens of this group.
HIF-2a inh = HIF-2a reporter inhibitors, primary screen, luminescence, 786-0 RCC cells; 786-0 RCC cells HIF-2a reporter, luciferase luminescence, overnight; inhibition, % at 18.8 µM; hit rate 0.72% among 360,000;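 active means inhibition of the luminescence signal of 40% or more relative to plate controls, in a single-dose primary screen at 18.75 µM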
KKLEB cytotox = cytotoxicity in KKLEB CF airway cells, primary screen, cytotoxicity control for CF NF-kB inhibitor project, cell-based, uHTS, fluorescence assay plates. KKLEB CF airway cells viability, ATPlite luminescence, overnight; active compounds read low; cells stimulated with P. aeruginosa culture filtrate. activity change (cytotoxicity), % at 5 µM. hit rate 0.36% among 360,000. AID 602141, 2011;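 active means corrected activity change at or below -50% at 5 µM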
Peg3 prom inh = Peg3 promoter-driven luciferase inhibitors, primary screen, cell-based, HeLa, luciferase luminescence; hit rate 1.7% among 360,000; AID 588405, 2011; HeLa PEG-Prom luciferase reporter, overnight; inhibition, % at 20 µM;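 active means inhibition of at least 50% at 20 µM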
CF NFkB block = inhibitors of PAF-induced NF-kB signaling, primary screen, cell-based, GFP fluorescence, uHTS; KKLEB NF-kB-GFP reporter, GFP fluorescence overnight; inhibition, % at 5 µM; hit rate 0.86% among 360,000; AID 588850, 2011;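 active means at least 50% inhibition at 5 µM, scaled per plate between neutral and stimulator controls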;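 further: PAF is a Pseudomonas aeruginosa culture filtrate used as stimulus; plate controls were PAF-stimulated DMSO wells for no effect and unstimulated DMSO wells for full effect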
TROY signal inh = inhibitors of TROY-driven NF-kB signaling, primary screen, Q293 LMP1-TROYcd cells, NF-kB luciferase, uHTS | Q293 LMP1-TROYcd NF-kB luciferase reporter, 4 h | inhibition, % at 10 µM | hit rate 0.98% among 360,000 | AID 1347056, 2019;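 active means compounds whose plate-normalised and pattern-corrected inhibition of the luciferase reporter signal at the single screening dose is 50% or more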
TWEAK Fn14 block = inhibitors of TWEAK-Fn14 signaling, primary screen, luciferase reporter cells, uHTS | hit rate 2% among 360,000 | TWEAK-stimulated Fn14 reporter cells, luciferase luminescence, 8 h | inhibition, % at 10 µM; in the data active means inhibition above about 50%
The depositor's hits bear a star; / = no result given.

SMILES	HIF-2a inh	KKLEB cytotox	Peg3 prom inh	CF NFkB block	TROY signal inh	TWEAK Fn14 block
COc1ccc(-n2nnnc2C(c2cc3ccccc3o2)N2CCC(n3c(=O)[nH]c4ccccc43)CC2)cc1 (configuration not stated)	-5	-15	92*	11	68*	103*
C#CC1(O)CCC2C3CCC4=C/C(=N/OCC(=O)NCC(=O)NC(C(=O)O)C(C)C)CC[C@]4(C)C3CC[C@@]21C (some centres not stated)	14	4	-22	22	-3	0
Cc1ccccc1OP(=O)(Oc1ccccc1C)N1CCOCC1	7	4	1	6	-6	-17
COc1ccc(C(=O)C2CCCN(CCc3ccccc3)C2)cc1OC (configuration not stated)	15	9	8	-13	8	9
O=C1NC(=O)C(=Cc2ccc(-c3ccc(Cl)cc3)o2)C(=O)N1	14	2	102*	-3	56*	80*
O=[N+]([O-])c1ccc(N(CCO)CCO)c2c1no[n+]2[O-]	51*	-44	99*	0	9	20
O=C(c1cccnc1)N1Cc2ccccc2-n2nncc2C1	-11	0	-8	-15	1	-4
CSCCC(c1nnnn1Cc1ccccc1)N1CCC2(CC1)C(=O)NCN2c1ccccc1 (configuration not stated)	9	10	22	-33	14	31
CNC(=O)Oc1ccc(-c2cn3cc(C)ccc3n2)cc1	39	-38	37	-2	33	64*
COC(=O)C1=C(c2ccc(F)cc2F)C[C@@H]2CC[C@H]1N2C(=O)NCCOc1ccc(OC)cc1	9	22	-6	15	-29	-9
O=C(NCC1=C(c2cccc3ccccc23)C[C@@H]2CC[C@H]1N2Cc1ccco1)c1ccc([N+](=O)[O-])cc1	-6	-8	7	32	9	10
CC1CC(C)(O)CC(C(O)CC2CC(=O)NC(=O)C2)C1=O (configuration not stated)	55*	0	96*	91*	80*	98*
OC(c1cccc(Cl)c1)(c1cccc(Cl)c1)C1CN2CCC1CC2 (configuration not stated)	11	-10	96*	18	-3	9
Cc1ccc2n1Cc1cnnn1-c1ccccc1-2	-4	2	6	-16	-1	20
CSCCC(c1nnnn1Cc1ccccc1)N1CCC(n2c(=O)[nH]c3ccccc32)CC1 (configuration not stated)	-17	-104*	65*	87*	22	36
COC(=O)C1=C(c2ccc3ccccc3c2)C[C@@H]2CC[C@H]1N2C(=O)N1CCCCC1	-14	-6	-17	25	24	10
COc1cccc(-n2c(C)nc3ccccc3c2=O)c1	3	3	18	-10	-19	67*
O=c1[nH]c2ccccc2n1C1CCN(C(c2nnnn2C2CCCC2)C2CC2)CC1 (configuration not stated)	-11	6	11	12	0	13
CC(C)c1ccc(C(c2c(O)c3ccccc3oc2=O)c2c(O)c3ccccc3oc2=O)cc1	6	3	19	24	68*	28
CS(=O)(=O)N1Cc2ccccc2-n2nncc2C1	3	0	-8	5	-9	6
CN(C)c1ccc(C=C2C(=O)NC(=O)NC2=O)cc1	5	13	12	-6	5	-3
CC12CCC(O)CC1CCC1C2CCC2(C)C(C3=CC(=O)OC3)C(O)CC12O (configuration not stated)	16	-49	94*	71*	37	53*
Cc1cccc(C)c1-n1nnnc1C(c1cccc2ccccc12)N1CCC(n2c(=O)[nH]c3ccccc32)CC1 (configuration not stated)	-10	-8	43	26	18	14
N#CC(C#N)=C(C#N)c1ccc(Nc2ccccc2)cc1	11	-14	32	53*	-30	33
O=C1NC(=O)C(C2CCOC2=O)N1 (configuration not stated)	7	-4	2	4	-3	2
SMILES	HIF-2a inh	KKLEB cytotox	Peg3 prom inh	CF NFkB block	TROY signal inh	TWEAK Fn14 block
Cc1ccc(-c2cc(-c3ccc(C)cc3)[n+](-c3ccc(C(=O)O)cc3)c(-c3ccc(C)cc3)c2)cc1	2	-7	-14	-4	5	0
CCC1CN2CCc3cc(OC)c(OC)cc3C2CC1CC1NCCc2c1[nH]c1ccc(O)cc21 (configuration not stated)	57*	-27	99*	89*	85*	99*
O=C1NCN(c2ccccc2)C12CCN(C(c1cc3ccccc3o1)c1nnnn1C1CCCC1)CC2 (configuration not stated)	-56	-16	32	6	-13	19
O=c1[nH]c2ccccc2n1C1CCN(C(c2nnnn2C2CCCCC2)C2CC2)CC1 (configuration not stated)	-13	3	41	-3	-2	20
C=C1C(=O)O[C@@H]2C[C@@H](C)[C@@H]3C=CC(=O)[C@@]3(C)[C@@H](OC(=O)CC(=O)O[C@H]3[C@@H]4C(=C)C(=O)O[C@@H]4C[C@@H](C)[C@@H]4C=CC(=O)[C@]43C)[C@H]12	97*	-37	105*	80*	89*	105*
O=c1[nH]c(O)c(/C=C2/C=CC(c3cc(Cl)ccc3Cl)=N2)c(=O)[nH]1	-8	-5	-4	-83	85*	45
O=C1NC(=O)N(Cc2ccccc2Cl)C(=O)/C1=C/c1cccs1	50*	-11	60*	43	36	24
COc1ccc(CCN)cc1S(N)(=O)=O	0	/	/	/	/	/
NC(Cc1ccc(Cl)cc1)c1csc(Nc2ncccn2)n1 (configuration not stated)	-18	-26	11	-16	14	58*
CC(=O)OC1CCC2(C)C3CCC4(C)C(OC(C)=O)CCC4C3C(C)C2(O)C1 (configuration not stated)	-2	3	0	8	0	-3
